# Experimental data published in PubChem BioAssay (Tox21).
# Inconclusive results are not listed. Values without a mark were called inactive. Calls come from the whole dose curve.
# Experiment: p53 small molecule agonists, cell-based qHTS assay with rat liver microsomes (AID 1963578)
# Conditions: HCT-116 p53RE-bla, beta-lactamase ratio, 16 h; series mostly up to 66 µM; activation: at the top concentration
# Source text: U.S. Tox21 Program National Center for Advancing Translational Sciences [NCATS] Division of Preclinical Innovation [DPI] U.S. Environmental Protection Agency [EPA] National Institutes of Environmental Health Sciences [NIEHS] National Toxicology Program [NTP] U.S. Food and Drug Administration [FDA] Tox21 Assay Overview: p53, a tumor suppressor protein, is activated following cellular insult, including DNA damage and other cellular stresses. The activation of p53 regulates cell fate by inducing DNA repair, cell cycle arrest, apoptosis, or cellular senescence. The activation of p53, therefore, is a good indicator of DNA damage and other cellular stresses. […] The activation of the reporter gene under culture conditions can be detected by fluorescence intensity. This cell line was used to screen the Tox21 10K compound library in the condition of presence of rat liver microsomes and to identify agonists that activate the p53 signaling pathway after in vitro metabolic activation (Ooka et al., Archive of Toxicology 96:1975-1987, 2022).
# Tox21 Assay Protocol Summary: The p53RE-bla cells were dispensed at 4,000cells/3ul/well in 1536-well black-clear bottom plates. After the assay plates were incubated at 37 C, 5% CO2 incubator for 5 hours, 23 nL of compounds dissolved in DMSO, positive controls or DMSO only was transferred to the assay plate. Following compound addition, 3 uL of rat liver microsomes (Molecular Toxicology, Boone, NC) at final concentration of 0.5 mg/mL and 1uL of Beta-Nicotinamide adenine dinucleotide 2-phosphate (NADPH) at final concentration of 0.5 mg/mL were transferred to the assay plate. The plates were incubated at 37 C for 16 hours. 1 uL of LiveBLAzer detection mixture was added to each well and the plates were incubated at room temperature in the dark for 2 h.
# % is set by controls: 0 for no effect and ±100 for the full control effect.
row,Compound,activation
1,NCC1(CC(=O)O)CCCCC1,-0.509% [at 30.3 µM]
2,CC(C)(CCl)C(=O)Cl,-1.21%
3,C[C@@H](Oc1ccc(Cl)cc1Cl)C(=O)O,-2.03%
4,Cn1c(CCCC(=O)O)nc2cc(N(CCCl)CCCl)ccc21,4.15% [at 30.3 µM]
5,Cc1cccc(Cc2cnc[nH]2)c1C,0.829% [at 30.3 µM]
6,COc1cc(CC(C)N)cc2c1OCO2 (stereo not given),-2.52%
7,CC1N=C(N)OC1c1ccccc1 (stereo not given),0.0966%
8,CN1[C@@H]2CC[C@H]1CC(OC(=O)c1cc(Cl)cc(Cl)c1)C2 (stereo not given in full),0.211% [at 30.3 µM]
9,C=CC(=O)N(C)C,-2.69%
10,O=C(O)CBr,1.59%
11,COC1CC(=C(c2cccs2)c2cccs2)C[N+](C)(C)C1 (stereo not given),-2.23% [at 30.3 µM]
12,CCCCCCBr,-4.2%
13,O=C(Nc1ccccc1-c1ccc(Cl)cc1)c1cccnc1Cl,-2.42%
14,CC1(C)CON(Cc2ccccc2Cl)C1=O,-1.39%
15,O=C(O)C(F)(F)C(F)(F)C(F)(F)C(F)(F)C(F)(F)F,-0.465%
16,Clc1ccc(CSC(Cn2ccnc2)c2ccc(Cl)cc2Cl)cc1 (stereo not given),3.91% [at 30.3 µM]
17,CSSC,-1.85%
18,CNC(C)Cc1ccccc1OC (stereo not given),0.273% [at 30.3 µM]
19,CCCCc1ccc(O)cc1,-6.03%
20,CC(Oc1cccc(Cl)c1)C(=O)O (stereo not given),-3.47%

row,Compound,activation
1,COC(=O)C(C)Oc1ccc(Oc2ccc(Cl)cc2Cl)cc1 (stereo not given),-4.8%
2,CCC(C)c1cc(C(C)(C)C)cc(-n2nc3ccccc3n2)c1O (stereo not given),-0.434% [at 30.3 µM]
3,C[C@@H]1O[C@@H](O[C@@H]2C=C3CC[C@@H]4[C@H](CC[C@]5(C)[C@@H](c6ccc(=O)oc6)CC[C@]45O)[C@@]3(C)CC2)[C@H](O)[C@H](O)[C@H]1O,-8.42% [at 30.3 µM]
4,C[C@]12Cc3cn[nH]c3C[C@@H]1CC[C@@H]1[C@@H]2CC[C@@]2(C)[C@H]1CC[C@]2(C)O,-2.9% [at 30.3 µM]
5,OC(c1ccccc1)(c1ccccc1)C1CCNCC1,2.63% [at 30.3 µM]
6,CC1(c2ccc(Oc3ccccc3)cc2)OC(=O)N(Nc2ccccc2)C1=O (stereo not given),0.587%
7,N#CCCC(Br)(C#N)CBr (stereo not given),0.334%
8,COc1ccc(OC)c(C=O)c1,-4.01%
9,CC1CCCC1,-0.734%
10,O=C1OC(c2ccc(O)c(S(=O)(=O)O)c2)(c2ccc(O)c(S(=O)(=O)O)c2)c2c(Br)c(Br)c(Br)c(Br)c21,3.49% [at 30.3 µM]
11,CC#C[C@]1(O)CC[C@H]2[C@@H]3C[C@H](C)C4=CC(=O)CC[C@]4(C)[C@H]3CC[C@@]21C,4.4% [at 30.3 µM]
12,CC(C)(C)C(=O)C(Oc1ccc(Cl)cc1)n1cncn1 (stereo not given),1.05%
13,C=CCC1([C@H](C)CCC)C(=O)NC(=O)NC1=O,-2.08%
14,COc1ccccc1N1CCNCC1,0.783% [at 30.3 µM]
15,C=CC(C)(CCC=C(C)C)OC(=O)c1ccccc1N (stereo not given),1.1%
16,O=[N+]([O-])c1c(Cl)c(Cl)cc(Cl)c1Cl,-0.0538%
17,O=C(NC(=O)c1c(F)cccc1F)Nc1cc(Cl)c(F)c(Cl)c1F,0.851%
18,CC(C)(C)NCC(O)c1cc(Cl)c(N)c(C(F)(F)F)c1 (stereo not given),0.162% [at 30.3 µM]
19,CC(=O)[C@H]1CC[C@H]2[C@@H]3CC[C@H]4C[C@H](O)CC[C@]4(C)[C@H]3C(=O)C[C@]12C,0.408% [at 30.3 µM]
20,Oc1cc(Cl)c(Cl)c(Cl)c1Cl,-2.54%
